PubChem BioAssay (NCI)
Compounds without any hit were thinned out: in the full panel of roughly 83,000, 20% have a hit.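 A percent growth of 40 corresponds to 60% growth inhibition; 0 means no net growth; -100 means all cells died. Active threshold: below 10.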 Active and inactive are the calls of the source.

What was measured:
Test in all cases: NCI-60 one-dose screen, 48 h (100 = growth as untreated, 0 = no growth, -100 = all killed)
Conditions in all cases: 10 µM unless noted
T-47D breast = test system: T-47D breast
BT-549 breast = test system: BT-549 breast
MDA-MB-435 melanoma = test system: MDA-MB-435 melanoma
SW-620 colon = test system: SW-620 colon
MCF7 breast = test system: MCF7 breast
HCT-116 colon = test system: HCT-116 colon
HCC-2998 colon = test system: HCC-2998 colon
KM12 colon = test system: KM12 colon

Measured: growth

COC(=O)[C@]12CC[C@@H](C)[C@H](C)[C@@H]1C1=CC[C@@H]3[C@@]4(C)C[C@@H](O)[C@H](O)[C@@](C)(CO)C4=CC[C@@]3(C)[C@]1(C)CC2
active: T-47D breast -26.5% | BT-549 breast -80.2% | MDA-MB-435 melanoma -53.1% | SW-620 colon -55.5% | MCF7 breast -37.1% | HCT-116 colon -37.5% | HCC-2998 colon -86.5% | KM12 colon -70.8%

CC(C)(C)c1nc(-c2ccc(O)c(O)c2)cs1
inactive: T-47D breast 61.6% | BT-549 breast 63.3% | MDA-MB-435 melanoma 36.6% | SW-620 colon 28.6% | MCF7 breast 83% | HCT-116 colon 48.8% | HCC-2998 colon 86.1% | KM12 colon 76.7%

Cc1cc(Nc2ccc(F)cc2)nc(N2CCN(c3ccnc4cc(Cl)ccc34)CC2)n1
active: MCF7 breast 9.35% | HCT-116 colon 4.86%
inactive: T-47D breast 10.8% | BT-549 breast 47.5% | MDA-MB-435 melanoma 13.2% | SW-620 colon 23.1% | HCC-2998 colon 25.8% | KM12 colon 21.6%

COc1ccc(C(=O)/C=C/c2cc(-c3cc(OC)c(OC)c(OC)c3)n[nH]2)cc1OC
active: T-47D breast -2.5% | BT-549 breast -51.6% | MDA-MB-435 melanoma -71.6% | SW-620 colon -64% | MCF7 breast -39.6% | HCT-116 colon -88.7% | HCC-2998 colon -77.2% | KM12 colon -86.7%

C=C(C)[C@@H]1CC[C@]2(C(=O)NNC(=O)c3cccnc3)CC[C@]3(C)[C@H](CC[C@@H]4[C@@]5(C)CCCNC(C)(C)[C@@H]5CC[C@]43C)[C@@H]12
inactive: T-47D breast 57.6% | BT-549 breast 82.3% | MDA-MB-435 melanoma 83.6% | SW-620 colon 85.7% | MCF7 breast 59% | HCT-116 colon 45.7% | HCC-2998 colon 73.4% | KM12 colon 78.4%

O=C1c2cc3c(cc2-c2c1c1ccc(F)cc1c(=O)n2CCCN1CCOCC1)OCO3
inactive: T-47D breast 28.4% | BT-549 breast 47.5% | MDA-MB-435 melanoma 65.6% | SW-620 colon 48.8% | MCF7 breast 13.5% | HCT-116 colon 45.2% | HCC-2998 colon 77.8% | KM12 colon 69.8%

CCCCCCCC(=O)SCC/C=C/[C@@H]1CC(=O)NCc2cccc(n2)CN(Cc2ccc(Cl)cc2)CC(=O)N[C@@H](C(C)C)C(=O)O1
inactive: T-47D breast 30.9% | BT-549 breast 38.8% | SW-620 colon 16.7%
active: MDA-MB-435 melanoma 6.92% | MCF7 breast 9.09% | HCT-116 colon -1.93% | HCC-2998 colon -24.2% | KM12 colon 5.69%

O=C(NO)c1ccc(Cn2c(=O)n(-c3ccccc3)c(=O)c3ccccc32)cc1
active: MDA-MB-435 melanoma -64.2% | SW-620 colon 0.142% | HCT-116 colon -53.1% | KM12 colon -7.84%
inactive: T-47D breast 14.1% | BT-549 breast 32.4% | MCF7 breast 33.2% | HCC-2998 colon 54.1%

COC(=O)[C@]12CC[C@@H](C(=O)/C=C/c3cccnc3)[C@@H]1[C@H]1CC[C@@H]3[C@@]4(C)C/C(=C/c5cccnc5)C(=O)C(C)(C)[C@@H]4CC[C@@]3(C)[C@]1(C)CC2
active: T-47D breast -43.6% | BT-549 breast -92.1% | MDA-MB-435 melanoma -69.7% | SW-620 colon -67.3% | MCF7 breast -54.2% | HCT-116 colon -87.4% | HCC-2998 colon -55.5% | KM12 colon -75%

COC(=O)[C@]12CC[C@@H](C)[C@H](C)[C@@H]1C1=CC[C@@H]3[C@@]4(C)C=C(O)C(=O)C(C)=C4CC[C@@]3(C)[C@]1(C)CC2
active: T-47D breast 5.51% | HCC-2998 colon 9.96%
inactive: BT-549 breast 69.1% | MDA-MB-435 melanoma 49% | SW-620 colon 27.9% | MCF7 breast 17.2% | HCT-116 colon 18.1% | KM12 colon 30.3%

Cc1cc(N(CCCNc2ccnc3cc(Cl)ccc23)Cc2ccco2)nc(N2CCN(C)CC2)n1
active: MDA-MB-435 melanoma -5.06%
inactive: T-47D breast 23.6% | BT-549 breast 50.2% | SW-620 colon 33.6% | MCF7 breast 29% | HCT-116 colon 28.3% | HCC-2998 colon 86.9% | KM12 colon 63.3%

c1cnc2[nH]cc(-c3csc(-c4cn(CCCN5CCCCC5)c5ccccc45)n3)c2c1
active: MDA-MB-435 melanoma 1.72% | SW-620 colon -47.4%
inactive: T-47D breast 63.1% | BT-549 breast 90.9% | MCF7 breast 22.2% | HCT-116 colon 60.6% | HCC-2998 colon 87.6% | KM12 colon 63.3%

c1ccc2[nH]c(-c3cc(-c4ccc5c(c4)OCO5)n[nH]3)nc2c1
inactive: T-47D breast 40% | BT-549 breast 34.5% | MDA-MB-435 melanoma 58% | SW-620 colon 61.3% | MCF7 breast 59.2% | HCT-116 colon 51.7% | HCC-2998 colon 81.2% | KM12 colon 28.2%

CN1CCN(c2ccc3nc(-c4[nH]ncc4Nc4ncnc5[nH]ccc45)[nH]c3c2)CC1
inactive: KM12 colon 10.2%
active: T-47D breast -3.09% | BT-549 breast -41.9% | MDA-MB-435 melanoma 0.107% | SW-620 colon 3.78% | MCF7 breast 3.28% | HCT-116 colon 2.16% | HCC-2998 colon -23.2%

COc1ccc(OCC(CO)N2CCN(c3ccccc3)CC2)cc1 (stereo not given)
inactive: T-47D breast 101% | BT-549 breast 97.5% | MDA-MB-435 melanoma 108% | SW-620 colon 110% | MCF7 breast 83.4% | HCT-116 colon 95.7% | HCC-2998 colon 99.7% | KM12 colon 105%
